# Measured values reported in article PMC4336329 (PLoS ONE, 2015).
# Out of some 310,000 compounds screened, about 14,000 (4.5%) showed an effect of 50% or more. Effects have a minus sign here. What follows is part of a selection rich in strong results, with near analogues and random picks from the rest.
# Biological target: human ether-à-go-go-related gene (hERG) potassium channel (human, UniProt Q12809)
# Test: primary screen, population patch clamp on CHO cells stably expressing hERG; higher = less effect of the substance
# 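Also: peak tail current of the secondary pulse compared with the same well before compound.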
# Chain of human ether-à-go-go-related gene (hERG) potassium channel (Q12809 whole entry, looked up): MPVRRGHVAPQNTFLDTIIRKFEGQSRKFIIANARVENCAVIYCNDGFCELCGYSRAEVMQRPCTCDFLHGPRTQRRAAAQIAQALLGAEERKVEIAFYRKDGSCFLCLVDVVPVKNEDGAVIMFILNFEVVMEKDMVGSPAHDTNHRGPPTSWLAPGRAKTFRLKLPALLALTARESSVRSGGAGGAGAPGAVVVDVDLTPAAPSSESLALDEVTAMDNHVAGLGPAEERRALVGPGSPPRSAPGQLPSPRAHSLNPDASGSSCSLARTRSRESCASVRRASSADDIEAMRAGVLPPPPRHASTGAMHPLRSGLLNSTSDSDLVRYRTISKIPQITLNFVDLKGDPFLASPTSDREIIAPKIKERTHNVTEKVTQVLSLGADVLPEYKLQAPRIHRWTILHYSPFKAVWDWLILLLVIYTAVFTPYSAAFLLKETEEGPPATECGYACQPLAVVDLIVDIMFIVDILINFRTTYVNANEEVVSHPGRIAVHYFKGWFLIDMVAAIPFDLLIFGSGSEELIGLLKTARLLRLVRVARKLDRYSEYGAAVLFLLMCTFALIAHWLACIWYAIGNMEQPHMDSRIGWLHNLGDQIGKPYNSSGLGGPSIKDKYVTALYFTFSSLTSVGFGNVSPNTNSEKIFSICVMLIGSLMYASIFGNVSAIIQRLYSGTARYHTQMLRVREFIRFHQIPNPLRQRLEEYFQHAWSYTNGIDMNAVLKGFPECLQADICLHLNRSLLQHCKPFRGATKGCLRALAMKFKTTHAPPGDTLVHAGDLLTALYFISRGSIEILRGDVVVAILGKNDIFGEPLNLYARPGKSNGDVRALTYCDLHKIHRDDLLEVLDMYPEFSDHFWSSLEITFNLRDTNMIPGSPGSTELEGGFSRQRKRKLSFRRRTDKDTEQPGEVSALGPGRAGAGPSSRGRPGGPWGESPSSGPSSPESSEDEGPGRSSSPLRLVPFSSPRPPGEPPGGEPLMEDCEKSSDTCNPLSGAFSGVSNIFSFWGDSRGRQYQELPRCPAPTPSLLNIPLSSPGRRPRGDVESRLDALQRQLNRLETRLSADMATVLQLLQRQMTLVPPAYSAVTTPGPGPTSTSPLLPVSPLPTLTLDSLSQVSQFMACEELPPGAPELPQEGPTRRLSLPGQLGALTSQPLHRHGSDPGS
row,Compound,"hERG current change (%, negative = inhibition) at 10uM [%]"
1,COc1ccc(C(=O)CCN2CCN(c3ccc(OC)cc3)CC2)cc1,-73.1
2,CC(=O)c1ccc(N2CCN(C(=O)C3CCCN3S(=O)(=O)c3cccc4nsnc34)CC2)cc1 (centres unmarked),-1.72
3,C#CCOCCOCCOCCNc1nc(N2CCN(C(=O)[C@H]([C@@H](C)CC)n3cc([C@@H](N)Cc4ccc(O)cc4)nn3)CC2)nc(N2CCN(C(=O)[C@H](Cc3cc4ccccc4[nH]3)n3cc([C@@H](N)C(C)CC)nn3)CC2)n1.Cl (some centres unmarked),3.33
4,O=C1CCc2cc(S(=O)(=O)NCc3ccccc3Cl)ccc2N1,-23.4
5,CCOCCN1CCN(C2c3ccccc3CSc3ccccc32)CC1.O=C(O)C(=O)O (centres unmarked),-30.3
6,COc1ccc(-c2cnnc(N/N=C/c3ccc(OC)c(OC)c3)n2)cc1,-35.7
7,CC(C)(C)NC(=O)/C(=C\c1ccccc1F)NC(=O)c1ccc([N+](=O)[O-])cc1,-35.3
8,CCOC(=O)C1CCCN(C(=O)c2ccc3nc(-c4cccc(OC)c4)oc3c2)C1 (centres unmarked),-28.6
9,COc1ccc(C)cc1NC(=O)C(OC(=O)c1ccc(Cl)c(S(=O)(=O)N(C)c2ccccc2)c1)c1ccccc1 (centres unmarked),-0.711
10,Cc1ccc2nc(SCC(=O)N3c4ccccc4CC3C)c(C)cc2c1 (centres unmarked),7.54
11,Cl.OC(COCc1ccc2c(c1)OCO2)CN1CCCCC1 (centres unmarked),-2.96
12,Cc1ccc2nc(-c3ccccc3O)c(Nc3ccc4c(c3)OCCO4)n2c1,9.98
13,CC(C)OCCCNC(=O)c1cc(-c2cccnc2)nc2ccccc12,-21.4
14,CN1CCN(C(=O)Nc2ccc3c(c2)N(C)C(=O)c2ccccc2S3)CC1,8.57
15,CC1(C)CC(=O)C=C(c2ccc3[nH]ccc3c2)C1,1.61
16,Cn1c(=O)n(C)c2cc(NS(=O)(=O)c3ccc(F)cc3)ccc21,1.38
17,Fc1ccc(-c2nn(-c3ccccc3)cc2CNCc2ccccc2)cc1,1.75
18,COc1cc(C(=O)Nc2cc(C)cc(C)c2)c(-n2cnnn2)cc1OC,14.7
19,COc1ccc(CN2CCN(Cc3c[nH]c4ccccc34)CC2CCO)c(F)c1 (centres unmarked),-41.4
20,COc1cccc(CC(=O)NC2CCCN(Cc3ccc(Cl)cc3)C2)c1 (centres unmarked),-26.3
21,CCN(CC)C(=O)CSc1nc2ccccc2c(=O)n1CC,-1.18
22,O=C(O)C(=O)O.O=C(c1ccc(F)cc1)N1CCN(C2CCC(c3ccccc3)CC2)CC1 (centres unmarked),-76

row,Compound,"hERG current change (%, negative = inhibition) at 10uM [%]"
1,O=C(c1cccc(C(F)(F)F)c1)C1CCCN(Cc2cccn2-c2ccccn2)C1 (centres unmarked),-83.5
2,COc1cc(CN2CCCCC2)ccc1OCc1ccccc1.O=C(O)C(=O)O,-35.1
3,COc1ccc(-c2c(NC(=O)c3ccco3)oc3ccc(Cl)cc3c2=O)cc1,19.7
4,CC(C)(CN1CCCC1)NS(=O)(=O)c1ccccc1.Cl,24.7
5,CC(Nc1nc(N2CCOCC2)nc2ccccc12)c1ccccc1 (centres unmarked),-73.8
6,CN1CCNC(=O)C1CC(=O)NCCC1=CCCCC1 (centres unmarked),18.2
7,Cc1nccn1-c1ccc(C(F)(F)F)cc1[N+](=O)[O-],11.2
8,CC(C)C(NC(=O)c1c(F)cccc1F)C(=O)N1CCN(c2ccccc2F)CC1 (centres unmarked),-1.76
9,CCOC(=O)c1cc(CC)sc1NC(=O)C1CC1,-7.16
10,CCCOc1ccc(C(C(=O)OCCN(CC)CC)c2ccccc2)cc1.O=C(O)C(=O)O (centres unmarked),-43
11,CN=c1scc(-c2ccccc2F)n1/N=C(\C)c1cccnc1,-28.9
12,O=C(O)COc1ccccc1/C=N/NC(=O)CN1CCN(Cc2ccccc2Cl)CC1,-0.129
13,CN(Cc1ccccc1)C(=S)Nc1ccc2nc3n(c(=O)c2c1)CCCCC3,-78.1
14,COc1ccc(C(=O)NCCc2cccc(Cl)c2)cc1OC1CCN(C(C)=O)CC1,-16.1
15,Cc1c(C(=O)N2CCCCC2)nn(-c2ccc(Cl)cc2)c(=O)c1C#N,-17.5
16,CCOC(=O)C1CCN(c2c(N3CCN(Cc4ccccc4)CC3)c(=O)c2=O)CC1,-73.4
17,CCOc1cc(C(=O)NC2CC(C)(C)NC(C)(C)C2)cc(OCC)c1OCC,20
18,CCOCCCNC(=O)c1ccc2c(c1)ncn2-c1ccc(CC)cc1,-43.8
19,C=CCOC(=O)C1=C(C)NC(C)=C(C(=O)OCC=C)C1c1ccc(C)o1,-27.4
20,COC(=O)c1ccc(CN2CCCC(C(=O)c3cc(F)ccc3OC)C2)cc1 (centres unmarked),-68
21,Cc1nn(CCC(=O)NNC(=S)NCC(C)C)c(C)c1Br,14
22,CCCc1cc(=O)oc2cc(C)cc(OC(C)C(=O)NCc3cccnc3)c12 (centres unmarked),-47.3

row,Compound,"hERG current change (%, negative = inhibition) at 10uM [%]"
1,S=C(NC1CCCCC1)N1CCn2cccc2C1c1cccnc1 (centres unmarked),-8.63
2,CCC(C)n1c(SCc2ccc([N+](=O)[O-])cc2)nc2ccsc2c1=O (centres unmarked),-11.6
3,CCOC(=O)CCC(=O)c1c(C)oc2ccc(OC)cc12,-57.2
4,Cc1ccc(NC(=O)CCNC(=O)c2ccc([N+](=O)[O-])cc2)cc1S(=O)(=O)N1CCOCC1,-47.4
5,O=c1[nH]c(=O)n(-c2ccccc2F)c(O)c1C=NCCC1=CCCCC1,25.6
6,CCN(CC)CCCn1c2c(c(SCC(=O)Nc3ccccc3Cl)nc1=O)CCC2,-55.4
7,Oc1ccc2ccccc2c1-c1sc(Nc2ccccc2)n[n+]1-c1ccc(F)cc1.[Cl-],-0.475
8,O=C(COC(=O)c1cccc(S(=O)(=O)N2CCc3ccccc32)c1)NCc1ccco1,21.5
9,CN1CCN(c2nc(-c3ccc(Cl)s3)cs2)CC1,-3.91
10,Fc1ccc(C2=CC(c3ccco3)n3nnnc3N2)cc1 (centres unmarked),-6.76
11,Cc1nc(NCCc2ccc(O)cc2)c2nnn(Cc3ccccc3)c2n1,0.0141
12,O=C(CN1CCC(c2nc3ccccc3[nH]2)CC1)NCc1ccc2c(c1)OCO2,-84.3
13,CCc1c(C)nc2ncnn2c1N1CCC(C(=O)NCc2cccc(OC)c2)CC1,-38.6
14,O=C(Nc1ccccc1N1CCN(C(=O)c2ccccc2)CC1)c1cccc(Cl)c1,-67.8
15,COc1ccccc1NCCC(=O)OCC(=O)NC1CCCC(C)C1C (centres unmarked),9.37
16,C[C@]12C=CC(=O)C=C1CC[C@@H]1[C@@H]2[C@@H](O)C[C@@]2(C)[C@H]1CC[C@]2(O)C(=O)COC(=O)CCC(=O)NCCc1ccc(O)cc1,12.8
17,CC(C)(C)NS(=O)(=O)c1cccc(S(=O)(=O)c2cccc(S(=O)(=O)NC(C)(C)C)c2)c1,-35.3
18,CCCCNC(=O)CCCCCNS(=O)(=O)c1ccc(OC)cc1,13.8
19,CCN(Cc1ccccc1)C(=O)COC(=O)CNC(=O)c1ccc(C)s1,1.42
20,COc1ccc(S(=O)(=O)N2CCCCCC2)cc1C(=O)NCCc1ccccc1,-65.5
21,CN(C(=O)COC(=O)c1ccc2c(=O)n3c(nc2c1)CCC3)C1CCS(=O)(=O)C1 (centres unmarked),10.5
22,CCN1CCN(c2ccc(NC(C)=O)cc2Cl)CC1,-1.19

row,Compound,"hERG current change (%, negative = inhibition) at 10uM [%]"
1,Cc1c(NC(=O)C(C)OC(=O)c2cc3c4ccccc4n(C)c3s2)c(=O)n(-c2ccccc2)n1C (centres unmarked),-68.5
2,Cc1c(Cl)cccc1NC(=S)NCc1ccco1,4.12
3,CC(C)NC(=O)C1CCN(C2CCN(C(=O)c3cc4c(s3)CCCCC4)CC2)CC1,-51.8
4,Br.CCCN(CCC)[C@@H]1CCc2cccc(O)c2C1,-34.4
5,CNC(=S)NNC(=O)c1ccc(N(C)C)cc1,0.516
6,CCN(CC)CC(=O)NN=C(c1ccccc1)c1ccccc1,-77.6
7,Cc1oc(-c2ccccc2F)nc1CS(=O)(=O)CC(=O)NCc1ccco1,-27.3
8,CC(C)NCCCCOc1ccccc1-c1ccccc1.O=C(O)C(=O)O,-32.9
9,CSc1cccc(NC(=O)COC(=O)C2CCN(S(=O)(=O)c3ccccc3)CC2)c1,4.09
10,CCCCOc1ccc(NC(=O)CN2CCN(C(=O)OCC)CC2)cc1.Cl,-28.6
11,COc1ccc(-c2cc(=O)oc3cc(OC(C)C(=O)Nc4ccc(CN5CCOCC5)cc4)ccc23)cc1 (centres unmarked),-0.104
12,C=CCn1c(SCC(=O)Nc2ccc(N3CCOCC3)cc2)nnc1-c1ccco1,2.29
13,COc1ccccc1OCCC(=O)OCC(=O)Nc1cc(S(=O)(=O)N(C)C)ccc1Cl,-6.26
14,O=[N+]([O-])c1ccc(S(=O)(=O)NCCCc2ccccc2)cc1,-64.6
15,CC(C)(C)CN1CCNC(=O)C1CC(=O)NCCc1ccccc1F (centres unmarked),4.25
16,O=C(NCc1ccncc1)C1CCN(S(=O)(=O)Cc2ccccc2)CC1,-10.4
17,Cc1nc2c(C#N)cnn2c2c1CCN2CC1CCCO1 (centres unmarked),-51.7
18,Cc1cc(C)c(NC(=O)C2CCCN2CCO)c(C)c1 (centres unmarked),-14.5
19,CC(C)N1CCN(Cc2cccc3c2OCO3)CC1CCO (centres unmarked),-0.928
20,Cc1cccc(OCC(O)CN2CCN(C3CCCCC3)CC2)c1.Cl (centres unmarked),-50.3
